Measured values as given in PubChem BioAssay AID651610 (Broad Institute, 2012).
Hit rate of the full screen: of about 360,000 compounds, about 3,900 (1.1%) were called active. The list comes from a sample in which actives are over-represented; it also holds similar structures and randomly drawn compounds. A number with no mark means an inactive call.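 The calls were made as follows: active = mean replicate inhibition score of at least 50 and every replicate individually at or above 50; inconclusive = only one of the two criteria met; inactive = mean below 50 and not all replicates reaching 50.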

Test: inhibitors of HIV-1 Env-driven cell-cell fusion, primary screen, HeLa-JRFL effector, CEM21 target cells, luciferase (AID 651610);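 also: 0% = plate neutral controls and 100% = maraviroc near 300 nM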
Conditions: active compounds read high; at 16.7 µM unless noted

In the case of `CN1CC(c2ccccc2)C2(COc3ccccc3C2=O)C12C(=O)Nc1ccccc12` (stereo not given), the inhibition is reported as 108% [at 12.3 µM] (active).

In the case of `CN1CCN(C(=O)C[C@H]2C[C@@H]3c4cc(NC(=O)NC5CCCC5)ccc4O[C@@H]3[C@@H](CO)O2)CC1`, the inhibition is reported as -8.97%.

Compound `Cn1c(=O)c2c(nc(NCCNC(=O)c3ccco3)n2Cc2ccccc2F)n(C)c1=O` has an inhibition of 0.989% [at 12.3 µM].

For `COCC#Cc1ccc2c(c1)O[C@H](CN(C)C(=O)C1CCOCC1)[C@@H](C)CN([C@@H](C)CO)S2(=O)=O`, the inhibition was -8.26%.

`O=C(C[C@H]1CC[C@@H]2NC[C@H](O)COC[C@H]2O1)NCCN1CCCCC1` showed an inhibition of 18.8%.

With `CC(C)CN(CC(C)C)CC(O)CN(c1ccccc1)S(=O)(=O)c1ccccc1[N+](=O)[O-]` (stereo not given) the inhibition was 65.4% [at 12.3 µM] (active).

Compound `CO[C@@H]1CN(C)C(=O)c2ccc(NC(=O)c3cccc(Oc4ccccc4)c3)cc2OC[C@H](C)NC[C@@H]1C` has an inhibition of 12.8%.

In the case of `O=C(N[C@@H]1CC[C@H](CCn2cc(-c3ccccn3)nn2)O[C@@H]1CO)c1ccccc1`, the inhibition is reported as 12.1%.

`Cc1cc(C)cc(OCC(=O)NCc2cc(C)nc3ccccc23)c1` gave an inhibition of 31.3% [at 12.3 µM].

For `C[C@@H]1CCCCO[C@H](CN(C)C(=O)Nc2ccccc2)[C@H](C)CN([C@@H](C)CO)C(=O)c2cc(N(C)C)ccc2O1`, the inhibition was -23.9%.

With `C[C@H](CO)N1C[C@H](C)[C@@H](CN(C)S(=O)(=O)c2cccs2)OCCCC[C@H](C)Oc2ccc(NS(=O)(=O)c3ccccc3)cc2C1=O` the inhibition was -0.163%.

`CC(C)C(C)NC(=O)COc1nc2ccccc2nc1N(C)C1CCCCC1` (stereo not given) gave an inhibition of 17.4% [at 12.3 µM].

For `O=C(C[C@@H]1CC[C@@H]2[C@H](COC[C@H](O)CN2Cc2ccc(F)cc2)O1)NCc1ccncn1`, the inhibition was -13.2%.

`COCc1cn(CC[C@@H]2CC[C@@H](NC(=O)Cc3cccnc3)[C@@H](CO)O2)nn1` showed an inhibition of 7.99%.

For `COc1ccc(NS(=O)(=O)c2ccc(NC(C)=O)cc2)cc1OC`, the inhibition was 62.4% [at 12.3 µM] (active).

`C[C@@H]1CN([C@H](C)CO)C(=O)c2ccccc2-c2ccccc2CO[C@H]1CN(C)C(=O)CCC(F)(F)F` showed an inhibition of -2.05%.

`C[C@H]1CCCCO[C@@H](CN(C)S(=O)(=O)c2ccc(Cl)cc2)[C@@H](C)CN([C@@H](C)CO)C(=O)c2cc(NS(=O)(=O)c3cn(C)cn3)ccc2O1` showed an inhibition of 3.67%.

Compound `COc1ccc(NC(=O)Nc2ccc3c(c2)C(=O)N([C@H](C)CO)C[C@@H](C)[C@@H](CN(C)C(=O)NC(C)C)OCCCC[C@H](C)O3)cc1` has an inhibition of -15.9%.

In the case of `CCCCNc1nc2c(c(=O)n(C)c(=O)n2C)n1Cc1cccc(OC)c1`, the inhibition is reported as 88.5% [at 12.3 µM] (active).

For `CCN(CC)CCN(C(=O)c1ccc(N2C(=O)CCC2=O)cc1)c1nc2cc3c(cc2s1)OCO3`, the inhibition was 13.5% [at 12.3 µM].

For `C=C1c2c(Cl)ccc(O)c2C(O)=C2C(=O)[C@]3(O)C(O)=C(C(N)=O)C(=O)[C@@H](N(C)C)[C@@H]3[C@@H](O)C12` (stereo not given in full), the inhibition was 9.73% [at 12.3 µM].

In the case of `O=C(O)C1CCN(C(=O)c2cc(F)cc3c2OCOC3)CC1`, the inhibition is reported as -1.42% [at 12.3 µM].

In the case of `C[C@H](CO)N1C[C@H](C)[C@H](CN(C)S(C)(=O)=O)Oc2ncc(C3=CCCCC3)cc2C1=O`, the inhibition is reported as 10.5%.

In the case of `O=C(CCS(=O)(=O)c1ccccc1)Nc1nc2c(s1)CCCC2`, the inhibition is reported as 60.1% [at 12.3 µM] (active).

Work on `Cc1occc1C(=O)Nc1cccc(S(=O)(=O)N2CCOCC2)c1` yielded an inhibition of -25.4% [at 12.3 µM].

With `COc1ccc(-c2cnc3c(c2)C(=O)N([C@@H](C)CO)C[C@H](C)[C@H](CN(C)C(=O)Cc2cccnc2)O3)cc1` the inhibition was -3.34%.

In the case of `O=C(c1ccccc1)N1CCN(C(=O)c2cc3nc(-c4ccccc4)cc(C(F)(F)F)n3n2)CC1`, the inhibition is reported as 13.3% [at 12.3 µM].

`C[C@@H]1CN([C@H](C)CO)C(=O)Cc2cc(NS(=O)(=O)c3cccs3)ccc2O[C@@H]1CN(C)C(=O)Nc1ccc(F)cc1` gave an inhibition of -7.97%.

`C[C@@H]1CN([C@H](C)CO)C(=O)c2cc(NC(=O)Nc3cccc4ccccc34)ccc2O[C@@H](C)CCCCO[C@H]1CN(C)S(=O)(=O)c1cccs1` gave an inhibition of 15.1%.

Work on `CCCCCc1c(-c2ccc(OC)c(OC)c2)ncn1CCc1ccccc1OC` yielded an inhibition of 49.2% [at 12.3 µM].

With `CCCCCc1c(Cc2ccccc2)ncn1CCc1ccccc1OC` the inhibition was 109% [at 12.3 µM] (active).

Compound `CCCCCc1c(-c2cccc(Br)c2)ncn1CCc1ccccc1OC` has an inhibition of 11.9% [at 12.3 µM].

Work on `O=C(C[C@H]1C[C@H]2c3cc(NC(=O)CC4CC4)ccc3O[C@H]2[C@H](CO)O1)NCc1ccccc1` yielded an inhibition of 8.72%.

For `CC(=O)C1=C(C)N(Cc2ccccc2)C(=S)NC1c1cccc(Br)c1` (stereo not given), the inhibition was 0.027% [at 12.3 µM].

For `COC(=O)C1=C(C)N(Cc2ccc(F)cc2)C(=S)NC1c1cccc(Cl)c1` (stereo not given), the inhibition was 34.2% [at 12.3 µM].
